According to PubChem BioAssay:
Calls of active or inactive are those of the source.

Columns and labels:
[1] = small molecules captured by biotinylated probe aFSTL3 – biochemical, small-molecule microarray, fluorescence 635/667, stem cell growth factor project, primary screen (AID 1064); conditions: higher = more signal;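 further: measures binding of the biotinylated anti-FSTL3 antibody to printed compounds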
[2] = binders from COS7 lysate, DM2A8 probe, primary screen, torsin A project, cell lysate, small-molecule microarray, fluorescence 635/667 (AID 1065); conditions: higher = more signal, COS7 lysate expressing mutant human TOR1A
[3] = small molecules captured by biotinylated probe aFGF2 – biochemical, small-molecule microarray, fluorescence 635/667, stem cell growth factor project, primary screen (AID 1067); conditions: higher = more signal;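 further: measures binding of biotinylated aFGF2 protein to printed compounds on slides; z-score merges feature fluorescence and signal-to-noise across triplicate slides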
[4] = small molecules captured by biotinylated probe aFGF10 – biochemical, small-molecule microarray, fluorescence 635/667, stem cell growth factor project, primary screen (AID 1071); conditions: higher = more signal;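 further: score merges 667 nm spot intensity and signal to noise from triplicate slides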
[5] = target: Neurogenic locus notch homolog protein 2 (Homo sapiens) (UniProt Q04721); assay: small molecules binding Notch2 protein – biochemical, small-molecule microarray, 635 nm fluorescence, stem cell growth factors, primary screen (AID 1073); conditions: higher = more signal
Sequence of Neurogenic locus notch homolog protein 2 (Homo sapiens) (Q04721 whole entry, looked up, canonical isoform): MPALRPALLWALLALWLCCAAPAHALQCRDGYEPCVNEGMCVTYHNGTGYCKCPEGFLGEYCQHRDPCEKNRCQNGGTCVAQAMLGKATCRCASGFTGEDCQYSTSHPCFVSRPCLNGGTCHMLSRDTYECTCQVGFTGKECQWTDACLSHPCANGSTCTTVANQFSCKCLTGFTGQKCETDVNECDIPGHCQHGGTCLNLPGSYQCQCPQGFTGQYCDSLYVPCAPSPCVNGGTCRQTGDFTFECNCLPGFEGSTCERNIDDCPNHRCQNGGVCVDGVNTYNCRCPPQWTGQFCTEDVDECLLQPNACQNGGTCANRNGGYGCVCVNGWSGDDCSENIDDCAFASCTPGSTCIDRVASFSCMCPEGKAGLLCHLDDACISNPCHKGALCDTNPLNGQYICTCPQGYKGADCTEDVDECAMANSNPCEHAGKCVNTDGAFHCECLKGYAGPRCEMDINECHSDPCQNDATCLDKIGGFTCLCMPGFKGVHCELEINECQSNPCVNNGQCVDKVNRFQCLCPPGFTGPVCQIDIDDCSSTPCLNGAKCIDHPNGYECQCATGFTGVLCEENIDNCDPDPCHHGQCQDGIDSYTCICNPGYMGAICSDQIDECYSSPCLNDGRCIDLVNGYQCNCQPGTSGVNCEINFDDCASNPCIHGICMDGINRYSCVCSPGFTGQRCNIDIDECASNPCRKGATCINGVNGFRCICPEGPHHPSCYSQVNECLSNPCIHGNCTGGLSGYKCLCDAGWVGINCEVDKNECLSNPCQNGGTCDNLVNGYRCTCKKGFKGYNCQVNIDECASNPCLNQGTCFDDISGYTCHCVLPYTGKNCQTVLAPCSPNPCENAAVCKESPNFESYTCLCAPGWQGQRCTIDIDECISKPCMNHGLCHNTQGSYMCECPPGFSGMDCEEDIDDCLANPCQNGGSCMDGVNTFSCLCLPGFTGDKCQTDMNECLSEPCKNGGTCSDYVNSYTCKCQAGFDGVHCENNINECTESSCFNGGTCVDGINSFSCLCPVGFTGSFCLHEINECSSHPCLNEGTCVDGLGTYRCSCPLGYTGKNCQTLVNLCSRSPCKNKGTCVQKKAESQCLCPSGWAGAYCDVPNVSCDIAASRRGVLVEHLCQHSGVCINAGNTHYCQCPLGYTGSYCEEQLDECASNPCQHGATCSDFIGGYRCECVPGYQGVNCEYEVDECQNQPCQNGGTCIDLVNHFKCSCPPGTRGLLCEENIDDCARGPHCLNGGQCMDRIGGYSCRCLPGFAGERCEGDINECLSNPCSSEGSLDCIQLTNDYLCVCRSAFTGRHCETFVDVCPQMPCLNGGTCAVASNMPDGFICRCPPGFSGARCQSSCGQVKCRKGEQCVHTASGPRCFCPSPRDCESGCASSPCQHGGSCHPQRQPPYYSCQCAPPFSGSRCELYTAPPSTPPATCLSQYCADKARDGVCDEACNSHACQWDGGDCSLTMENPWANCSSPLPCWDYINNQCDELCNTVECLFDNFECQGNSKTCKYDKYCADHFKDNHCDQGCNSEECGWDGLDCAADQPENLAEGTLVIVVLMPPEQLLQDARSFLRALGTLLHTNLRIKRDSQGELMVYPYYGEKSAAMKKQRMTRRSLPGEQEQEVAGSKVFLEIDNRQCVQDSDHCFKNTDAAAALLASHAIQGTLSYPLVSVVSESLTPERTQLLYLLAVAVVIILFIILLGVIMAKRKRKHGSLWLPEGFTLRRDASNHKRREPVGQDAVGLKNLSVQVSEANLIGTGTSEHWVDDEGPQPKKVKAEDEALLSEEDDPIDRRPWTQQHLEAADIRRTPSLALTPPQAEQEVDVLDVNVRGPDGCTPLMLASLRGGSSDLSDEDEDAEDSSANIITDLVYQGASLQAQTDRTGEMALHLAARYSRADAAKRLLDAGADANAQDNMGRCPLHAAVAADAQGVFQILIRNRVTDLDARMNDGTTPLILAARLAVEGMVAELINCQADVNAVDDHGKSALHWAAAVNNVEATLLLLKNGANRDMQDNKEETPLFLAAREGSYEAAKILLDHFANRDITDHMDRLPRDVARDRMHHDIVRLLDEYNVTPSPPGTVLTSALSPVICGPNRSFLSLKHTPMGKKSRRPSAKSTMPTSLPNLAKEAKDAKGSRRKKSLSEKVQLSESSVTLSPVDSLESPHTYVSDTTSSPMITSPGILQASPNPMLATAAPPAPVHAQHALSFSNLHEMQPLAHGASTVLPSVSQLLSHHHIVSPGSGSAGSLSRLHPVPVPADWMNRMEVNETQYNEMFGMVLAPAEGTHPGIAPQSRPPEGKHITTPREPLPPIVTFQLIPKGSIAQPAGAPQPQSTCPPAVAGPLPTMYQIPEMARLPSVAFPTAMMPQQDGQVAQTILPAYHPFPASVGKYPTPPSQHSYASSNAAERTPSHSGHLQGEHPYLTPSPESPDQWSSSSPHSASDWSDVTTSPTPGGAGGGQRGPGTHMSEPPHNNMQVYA

[6] = target: Pro-neuregulin-1, membrane-bound isoform (Homo sapiens) (UniProt Q02297); assay: small molecules binding neuregulin-1 protein – biochemical, small-molecule microarray, fluorescence 635/667, psychiatric disease protein project, primary screen (AID 1075); conditions: NRG1 binding, 635 nm fluorescence, higher = more signal;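 further: score combines 667 nm spot fluorescence with signal to noise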
Sequence of Pro-neuregulin-1, membrane-bound isoform (Homo sapiens) (Q02297 whole entry, looked up, the tested form may be a part, canonical isoform): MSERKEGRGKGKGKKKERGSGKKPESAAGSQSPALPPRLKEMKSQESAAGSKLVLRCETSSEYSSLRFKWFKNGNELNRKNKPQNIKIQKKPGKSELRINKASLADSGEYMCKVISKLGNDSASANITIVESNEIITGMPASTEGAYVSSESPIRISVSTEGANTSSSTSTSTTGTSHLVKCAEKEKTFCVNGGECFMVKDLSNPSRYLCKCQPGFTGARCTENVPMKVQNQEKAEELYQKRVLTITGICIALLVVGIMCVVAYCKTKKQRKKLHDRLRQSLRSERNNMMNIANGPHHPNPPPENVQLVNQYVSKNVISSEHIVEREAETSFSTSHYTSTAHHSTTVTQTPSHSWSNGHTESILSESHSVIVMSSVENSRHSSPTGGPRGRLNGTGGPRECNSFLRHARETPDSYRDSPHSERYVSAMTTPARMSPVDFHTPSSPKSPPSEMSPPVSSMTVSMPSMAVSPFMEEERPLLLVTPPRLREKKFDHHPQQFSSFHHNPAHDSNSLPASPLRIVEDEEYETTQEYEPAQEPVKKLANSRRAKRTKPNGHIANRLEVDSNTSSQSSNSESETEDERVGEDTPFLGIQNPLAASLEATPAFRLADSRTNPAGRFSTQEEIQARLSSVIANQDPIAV

[7] = system: Neuregulin-1 EGF-like domain; assay: small molecules binding NRG1 EGF domain – biochemical, small-molecule microarray, 635 nm fluorescence, primary screen (AID 1081); conditions: higher = more signal;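 further: binding of the protein to compounds printed on small-molecule microarray slides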
[8] = FRG1 expression reporter modulators in myotubes – cell-based, C2C12 myotubes, firefly/Renilla luciferase, luminescence, FRG1 inhibition for FSHD, primary screen (AID 1084); conditions: FRG1 promoter luciferase, higher = more signal, called active from +8 up or from −8 down
[9] = small molecules captured by biotinylated probe aFST – biochemical, small-molecule microarray, fluorescence 635/667, stem cell growth factor project, primary screen (AID 1086); conditions: higher = more signal;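 further: score merges 667 nm fluorescence with signal-to-noise of each printed compound spot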
[10] = binders of probe aHhip on microarray, primary screen, stem cell growth factor project, biochemical, small-molecule microarray, fluorescence 635/667 (AID 1087); conditions: higher = more signal;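 further: score merges spot fluorescence at 667nm with spot signal to noise ratio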

| SMILES | composite z-score [1] | composite z-score [2] | composite z-score [3] | composite z-score [4] | composite z-score [5] | composite z-score [6] | composite z-score [7] | z-score [8] | composite z-score [9] | composite z-score [10] |
| --- | --- | --- | --- | --- | --- | --- | --- | --- | --- | --- |
| CN1C(=O)C2C(C1=O)C1C=C(CCCO)C2C(c2ccc(CN3CCCC3)cc2)N1C (stereo not given) | 0.192 | 0.249 | -0.0902 | -0.302 | -0.291 | 0.0016 | 0.725 | 0.243 (inactive) | -0.424 | 0.0749 |
| O=C1[C@H]2[C@H]3[C@H](O)[C@H](O)CC(=NO[C@@H]4O[C@H](CO)[C@@H](O)[C@H](O)[C@H]4O)[C@H]3CC[C@H]2C(=O)N1Cc1ccccc1 | -0.658 | 0.0571 | -0.116 | 0.602 | 1.4 | -0.328 | 0.0944 | 0.632 (inactive) | 0.564 | 0.199 |
| C=CCOC(=O)[C@H]1[C@@H]2C(=O)O[C@@H](c3ccccc3)[C@@H](c3ccccc3)N2[C@@H](c2ccc(OCCOC(=O)[C@H]3C[C@H]4C(=O)N[C@@H](Cc5ccccc5)C(=O)N4[C@H]3c3ccc(O)cc3)cc2)[C@]12C(=O)Nc1ccccc12 | -0.298 | 0.0087 | -0.0692 | 0.349 | 0.355 | 0.188 | 1.29 | 0.458 (inactive) | 0.276 | -0.109 |
| O=C1[C@H]2[C@H]3[C@H](O)[C@H](O)CC(=NO[C@@H]4O[C@H](CO)[C@@H](O)[C@H](O)[C@H]4O)[C@@H]3CC[C@H]2C(=O)N1Cc1ccccc1 | -0.466 | 1.08 | -0.074 | 0.312 | 0.595 | -0.516 | -0.9 | -0.7 (inactive) | 0.756 | -0.0994 |
| CC(C)=NOCc1ccc(-c2cc(-c3ccccc3)no2)cc1 | -0.474 | -0.191 | -0.0788 | 0.241 | 0.29 | -0.225 | 0.123 | -0.172 (inactive) | 0.0003 | -0.0296 |
| COc1ccc(-c2nc3c(c4c2C[C@H](C)OC4)CN(CCC(C)C)CC3)cc1 | -0.256 | 0.39 | -0.123 | 0.644 | 1.04 | 0.114 | 0.917 | -0.145 (inactive) | 0.414 | -0.189 |
| C[C@@H]1CCC2C(=O)N(Cc3ccccc3)C[C@@H](O)CN2[C@H]1c1ccc(Br)cc1 (stereo not given in full) | -0.364 | 0.381 | -0.145 | 0.84 | -0.05 | 0.0596 | 0.963 | -0.765 (inactive) | -0.0584 | -0.0618 |
| COc1ccc(-c2ccc3c(n2)CCCN3CC(O)CN2CCCc3nc(C)c(C)cc32)cc1 (stereo not given) | 0.683 | 1.55 | 0.126 | 0.961 | 0.63 | 0.641 | 0.732 | 3.33 (inactive) | 1.02 | 0.38 |
| Cc1ccc(C2CC=C(C(=O)O)CN2S(=O)(=O)c2ccc(C)cc2)cc1 (stereo not given) | 0.004 | 0.157 | -0.0258 | 0.0852 | 0.677 | 1.97 | 0.937 | -2.06 (inactive) | 0.374 | 0.0749 |
| CCCCCCc1nc(CCCc2cc3c(c(CCCCCC)n2)[Si](C(C)C)(C(C)C)O[C@H]3c2ccccc2)cc2c1[Si](C(C)C)(C(C)C)O[C@H]2c1ccccc1 | -0.342 | -0.244 | -0.109 | -0.217 | -0.253 | -0.47 | -0.744 | -0.364 (inactive) | 0.163 | -0.277 |
| C#C[C@@H](CC)O[Si](C#Cc1ccc(Oc2ccccc2)cc1)(C(C)C)C(C)C | -0.321 | 0.438 | -0.201 | 0.247 | 0.824 | 0.108 | 0.0426 | 0.364 (inactive) | 0.168 | -0.0193 |
| C#C[C@@H]1Oc2ccccc2S(=O)(=O)N2CCC[C@H]12 | -0.311 | 0.143 | -0.114 | 0.0728 | 0.133 | -0.206 | -0.113 | -0.587 (inactive) | 0.214 | -0.0596 |
| CO[C@@H]1COC(=O)CCC[C@@H](C)[C@H](OC)COC(=O)CCC[C@H]1C | -0.298 | 0.743 | -0.0982 | 0.219 | 0.633 | -0.63 | 0.176 | 0.462 (inactive) | 0.561 | 0.369 |
| [N-]=[N+]=NCc1ccccc1C[C@]1(C(=O)NCc2ccccc2)N=C(c2ccc(OCCCO)cc2)O[C@H]1c1ccccc1N=[N+]=[N-] | 0.741 | -0.0741 | -0.0231 | 1.13 | 1.22 | 0.799 | 1.01 | -1.34 (inactive) | 1.16 | 0.295 |
